In all, about 5,500 compounds went through this assay and about 2,000 (36%) were called active. Roughly 18% stayed inconclusive and do not appear here. Cut-off read from the data, not from the text of the source: active = normalized growth mostly below about 0.91 (no sharp cut-off); inconclusive = no clear call, values can overlap the other calls; inactive = mostly above about 0.92. The list shows a part of the results.
Assay: chemical genetic growth profiling, strain panel (AID 1159580);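 note: tested at 20 µM; growth read once vehicle control cultures reached saturation at 30 °C; 1 = growth at the plate median or of vehicle wells; lower values mean less growth of the strain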
Settings: S. cerevisiae deletion strains, growth OD
[1] = locus YAL040C, strain CLN3, stronger effect = lower value
[2] = locus YCL061C, strain MRC1 (second series), stronger effect = lower value
[3] = locus YDR363W, strain ESC2, stronger effect = lower value
[4] = locus YER002W, strain NOP16, stronger effect = lower value
[5] = locus YMR263W, strain SAP30, stronger effect = lower value
[6] = locus YMR307W, strain GAS1, stronger effect = lower value
[7] = locus YNL175C, strain NOP13, stronger effect = lower value
[8] = locus YNL197C, strain WHI3, stronger effect = lower value
[9] = locus YNL224C, strain SQS1, stronger effect = lower value
[10] = locus YOR083W, strain WHI5 (second series), stronger effect = lower value

Measured: normalized growth

C[N+]1(C)C2CC(OC(=O)C(CO)c3ccccc3)CC1C1OC12 (configuration not stated)
inactive: locus YAL013W, strain DEP1, stronger effect = lower value 1.03 | [1] 0.975 | [2] 0.995 | [3] 0.985 | [4] 0.997 | locus YGR229C, strain SMI1, stronger effect = lower value 1.05 | [5] 1 | [6] 1.01 | locus YNL128W, strain TEP1, stronger effect = lower value 0.992 | [7] 0.973 | [8] 0.982 | [9] 0.988 | locus YNL322C, strain KRE1, stronger effect = lower value 1 | [10] 0.978 | locus YPL055C, strain LGE1, stronger effect = lower value 1.02 | locus YPL241C, strain CIN2, stronger effect = lower value 0.993

C[N+]1(C)C2CC(OC(=O)[C@H](CO)c3ccccc3)CC1C1OC12 (some centres not stated)
inactive: [1] 0.999 | [2] 1 | [3] 0.998 | [4] 0.981 | [5] 0.998 | [6] 0.946 | locus YNL153C, strain GIM3, stronger effect = lower value 0.99 | [7] 0.996 | [8] 0.988 | [9] 0.994 | [10] 0.991
